FBPA Giardia inh: qHTS Assay for Inhibitors of Fructose-1,6-bisphosphate Aldolase from Giardia Lamblia | purified Giardia FBPA | Potency, µM (top dose mostly 59.6 µM), hits mostly inhibitors | 0.71% of 290,000 active | AID 2451, 2010; also: nearly all actives have a fitted effect of over 55% in size
Target sequence (A8B2U2 whole entry, looked up): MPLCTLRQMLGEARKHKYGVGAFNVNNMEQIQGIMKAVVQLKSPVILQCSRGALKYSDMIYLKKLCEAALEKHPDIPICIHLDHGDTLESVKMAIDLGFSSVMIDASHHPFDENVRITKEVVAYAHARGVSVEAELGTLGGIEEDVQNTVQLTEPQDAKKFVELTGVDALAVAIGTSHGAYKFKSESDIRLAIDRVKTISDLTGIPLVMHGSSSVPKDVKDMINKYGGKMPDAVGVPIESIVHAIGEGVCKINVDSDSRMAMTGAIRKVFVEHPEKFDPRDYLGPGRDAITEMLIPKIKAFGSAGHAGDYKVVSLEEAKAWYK
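40 nM FBPA preincubated 10 min at RT with compound (up to 57.5 uM final), then substrate plus GAPDH/TPI/NAD/arsenate coupling and diaphorase/resazurin added. Fluorescence read after 20 min at RT, 525/598 nm.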
HCV inhibitor: qHTS Assay for Inhibitors of Hepatitis C Virus (HCV) | Huh7.5.1 HCVcc-Cre infection, luciferase reporter, 44 h | Potency, µM (top dose mostly 41.8 µM), actives largely listed as inhibitors | 3.4% of 340,000 active | AID 651820, 2012
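Luciferase read-out (15 sec integration) after a 15 min room-temperature substrate step quantifies HCVcc-Cre infection. Cells, 1,000 per well, had compound added 4 h post-plating, then virus at ~0.5 moi, and were cultured 44 h.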
FMDV inh: High Throughput Screening for Foot and Mouth Disease Virus Antivirals; FMDV antiviral cell-based qHTS; Potency, µM (highest dose often 57.9 µM), usual class: inhibitors; 1.2% of 410,000 active; calls by dose curve; tested in HEK293T cells; also: read-out not given here; nearly all actives have a fitted effect of over 45% in size
HCMV inh: qHTS Assay for inhibitors of the human cytomegalovirus (HCMV); HFF cells, HCMV-luciferase reporter, 72 h; active compounds read low; activity change, negative = inhibition, % at 57.5 µM; 4.5% of 410,000 active; AID 1259415, 2018; in the data active = activity change below about -60%; inconclusive = no clear call, values can overlap the other calls; inactive = above about -39%
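HFF cells seeded 16 h at 37C, treated with compounds, infected with luciferase-reporter HCMV at MOI 1 PFU/cell; luciferase read at 72 h post infection, normalized to buffer-only and Salinomycin controls.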
Vaccinia mCherry: qHTS for Stage-Specific Inhibitors of Vaccinia Orthopoxvirus: mCherry Reporter Primary qHTS | Vaccinia virus mCherry reporter infection, fluorescence | Potency, µM (highest dose often 36.5 µM), most hits filed as inhibitors | 0.63% of 310,000 active | AID 720579, 2013; calls by dose curve; tested in A549 cells; also: nearly all actives have a fitted effect of over 35% in size
VACV Venus inh: qHTS for Stage-Specific Inhibitors of Vaccinia Orthopoxvirus: Venus Reporter Primary qHTS. Vaccinia virus Venus reporter expression, fluorescence. Potency, µM (highest dose often 36.5 µM), most hits filed as inhibitors. 0.46% of 330,000 active; calls by dose curve; tested in A549 cells; also: nearly all actives have a fitted effect of over 30% in size
Numbers stand for hits; i = inactive; ? = inconclusive; nt = no result given; ! = a repeat was not active; [ ] = dose if it differs, or a comment. Shown are actives, neighbours in structure and some others; about 7.5% of the full set was active somewhere. Unless noted, calls follow the shape of the dose curve; as a rule, active = well fitted curve in the direction sought with a large enough effect; inconclusive = small, poorly fitted or top-dose-only effect, or another doubt; inactive = no such curve, though single readings can be large; an effect the other way counts as inactive or inconclusive.

SMILES | FBPA Giardia inh | HCV inhibitor | FMDV inh | HCMV inh | Vaccinia mCherry | VACV Venus inh
O=C(O)c1cccc(COc2ccc3c(c2)CCC3)c1 | ? | i | 2.82µM | i | i | i
Cc1cc(CN2CCN(c3cccc(C)c3C)CC2)cs1 | nt | nt | i | -69 | i | i
COc1ccc(N(C)S(=O)(=O)c2cccc(C(=O)Nc3ccc4c(c3)OCCO4)c2)cc1 | i | 10µM | i | i | i | i
COc1c(C)cc(C(=O)C2CCCN(C(=O)c3ccoc3)C2)cc1C (stereo not drawn) | i | i | i | -81 | i | i
CCN(CC)CC#CC(OC)(c1ccccc1)c1ccccc1 | i | i | ? | -63.1 | i | i
COC(=O)c1c(NC(=O)COC(=O)C2CCC2)sc(C)c1C | nt | ? | i | i | i | i
O=C1c2ccccc2S(=O)(=O)N1CC(O)COc1ccc(Cl)cc1 (stereo not drawn) | i | i | i | i | i | i
COc1ccc(CCCC(=O)N/N=C/c2cccc(OC)c2O)cc1C | i | ? | i | -99 | ? | ?
CCOC(=O)C1CCN(CC(=O)Nc2c(C(=O)OC)[nH]c3ccc(Cl)cc23)CC1 | i | 10µM | ? | i | i | i
Cc1ccc(C(=O)NCCCn2ccnc2)cc1[N+](=O)[O-] | i | i | i | i | i | i
Cc1ccc(NC(=O)CCN2C(=O)c3cccc4cccc(c34)C2=O)cc1 | i | i | i | ? | i | i
CSCc1nc2sc(C(=O)Nc3nc(C)cs3)c(C)c2c(=O)[nH]1 | i | 11µM | i | i | i | i
O=C(CCCSc1ccccc1)Nc1ccc(Cl)c(S(=O)(=O)N2CCOCC2)c1 | nt | ? | 25µM | i | ? | i
COc1ccc(-c2nc3cnc(N(C)C)nc3n(C)c2=O)cc1 | i | nt | i | nt | nt | nt
COCCN1Cc2cccc(C(=O)Nc3cccc(-c4nc5ccccc5[nH]4)c3)c2C1=O | i | ? | i | -69 | ? | ?
CCc1ccc2c(c1)C1(NN=C(c3ccc(C)cc3)S1)C(=O)N2 (stereo not drawn) | i | 10µM | i | -100.9 | ? | ?
Oc1ccccc1-c1nc(NCc2ccco2)c2ccccc2n1 | i | 3.16µM | i | i | nt | nt
N=C1C(c2nc3ccccc3[nH]2)=C(O)CN1c1ccc(F)cc1 | i | i | i | i | nt | i
CCOc1ccc(OCC)c(NS(=O)(=O)c2c(C(=O)N3CCC(C)CC3)c(C)n(C)c2C)c1 | nt | nt | i | i | i | i
ON=C(CCc1ccccc1)CCc1ccccc1 | nt | i | i | -75 | i | i
O=C1N/C(=N/O)S/C1=C/c1cccnc1 | i | i | i | i | nt | nt
Cc1ccc(C(=O)NNC(=O)CSc2nnc3c(n2)[nH]c2ccc(F)cc23)cc1 | i | ? | i | i | nt | nt
CN1CCN(c2nc3c(c(=O)[nH]c(=O)n3C)n2Cc2cccc(Br)c2)CC1 | i | i | i | i | nt | nt
COc1ccccc1CC(=O)Nc1sc2c(c1C(N)=O)CCCC2 | i | 20µM | i | i | i | i
CCC(=Nc1ccc2c(c1)CCC2)c1c(O)n(C2CCCCC2)c(=O)[nH]c1=O | i | i | i | -85.1 | nt | nt
SMILES | FBPA Giardia inh | HCV inhibitor | FMDV inh | HCMV inh | Vaccinia mCherry | VACV Venus inh
Cc1nn(-c2ccccc2)c(C)c1C(=O)OC(C)C(=O)NC1CCCCC1C (stereo not drawn) | nt | 11µM | ? | ? | nt | nt
O=C(O)CC/C(=N\NC(=O)c1ccccc1)c1cccs1 | i | i | i | i | i | i
CN(C(=S)Oc1ccc(C(=O)Nc2ccccc2)cc1)c1ccccc1 | i | ? | i | -67 | i | i
CC(=O)N1CCc2cc(CNS(=O)(=O)c3ccccc3C(F)(F)F)ccc21 | nt | nt | i | -93 | i | i
COc1ccc(C(=O)C2CCCN(Cc3sc(N4CCCC4)nc3Cl)C2)c(OC)c1 (stereo not drawn) | i | ? | ? | -72 | nt | nt
Cc1cc(C)cc(N2C(=O)NC(=O)/C(=C\c3cccn3-c3ccccc3)C2=O)c1 | i | ? | 35.5µM | i | ? | 14.1µM
O=C(COC(=O)c1c[nH]c(=O)[nH]c1=O)Nc1ccccc1Br | i | i | i | i | nt | nt
CCOc1ccc(-c2nnc(SCC(=O)NCc3ccc(C)cc3)nc2-c2ccc(OCC)c(OC)c2)cc1OC | nt | nt | i | i | i | i
CCC(C)(C)NC(=O)c1ccc(S(=O)(=O)N(C)c2ccccc2OC)cc1 | i | ? | i | i | i | i
O=C(CSC1=Nc2ccccc2N=C(c2ccc(F)cc2)C1)NCc1ccccc1Cl | nt | nt | ? | i | i | i
CC1COc2ccccc2C1=O (stereo not drawn) | i | nt | nt | nt | nt | nt
COc1ccc2[nH]c3c(c2c1)CCN1C(=O)C(CC(=O)NC/C=C(\C)CCC=C(C)C)C[C@H](C(=O)N2CCOCC2)[C@@]31CCC1CCCC1 (stereo partly drawn) | nt | 2.5µM | i | i | 10µM | ?
COc1ccccc1N(C)S(=O)(=O)c1ccc(C(=O)Nc2ccc(N3CCOCC3)cc2)cc1 | i | 10µM | 40µM | -62 | ? | ?
CCN(CC(=O)Nc1ccc(OC)cc1)C(=O)c1ccc(N2CCCC2=O)cc1 | nt | i | i | i | nt | nt
COc1ccc(C(=O)C2CCCN(Cc3cnc(C)s3)C2)c(OC)c1 (stereo not drawn) | i | ? | ? | ? | i | i
c1ccc(Cn2cnc3ccccc32)cc1 | i | ? | nt | i | i | i
CSC(=Nc1ccccc1)N=C(SCc1ccccc1)N(C)C | nt | ? | ? | -101.4 | ? | ?
c1ccc(CNc2ncnc3ccccc23)cc1 | i | ? | ? | -97! | i | ?
Clc1cc(Cl)cc(CN2CCSCC2)c1 | i | i | i | i | nt | nt
Cc1cc(C(=O)COc2cccc3cccnc23)c(C)n1C | i | i | i | i | i | i
CC1CCCN(C(=O)c2ccc3c(=O)n(C4CCCC4)c(=S)[nH]c3c2)C1 (stereo not drawn) | ? | 10µM | ? | -62.4 | i | i
O=C(/C=C/c1ccccc1)/C=C/c1ccccc1 | i | ? | ? | -73 | ? | 10µM
O=Cc1cccn1-c1ccc2ccccc2c1 | i | i | i | ? | nt | nt
CCC(=O)Nc1ccc(Cl)c(NC(=O)c2cccc(OC)c2)c1 | i | ? | i | -87.6 | i | i

Screening results: PubChem BioAssay, National Center for Advancing Translational Sciences (NCATS)
